Experimental data reported in PubChem BioAssay (NCI).
The panel holds about 83,000 compounds, 20% with a hit somewhere; the sample as a whole holds those more often.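 Values shown are percent growth following 48 h exposure of cells in 96-well plates to a single concentration of compound; below 10 was considered active.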 A number with no mark means an inactive call. Activity calls are given as the source filed them.

Legend:
Assay in all cases: NCI-60 one-dose screen, 48 h (100 = growth as untreated, 0 = no growth, -100 = all killed)
HCT-15 colon = conditions: 10 µM unless noted
HT29 colon = conditions: 10 µM unless noted
SNB-75 CNS = conditions: 10 µM unless noted
SNB-19 CNS = conditions: 10 µM unless noted
U251 CNS = conditions: 10 µM unless noted
PC-3 prostate = conditions: 10 µM unless noted
SK-MEL-5 melanoma = conditions: 10 µM unless noted
UACC-62 melanoma = conditions: 10 µM unless noted
LOX IMVI melanoma = conditions: 10 µM unless noted
SK-MEL-28 melanoma = conditions: 10 µM unless noted
SK-MEL-2 melanoma = conditions: 10 µM unless noted
EKVX NSCLC = conditions: 10 µM unless noted
SN12C renal = conditions: 10 µM unless noted
UO-31 renal = conditions: 10 µM unless noted
ACHN renal = conditions: 10 µM unless noted
CAKI-1 renal = conditions: 10 µM
A498 renal = conditions: 10 µM unless noted
CCRF-CEM leukemia = conditions: 10 µM unless noted
MOLT-4 leukemia = conditions: 10 µM unless noted
TK-10 renal = conditions: 10 µM unless noted

Structure (SMILES)	growth (HCT-15 colon)	growth (HT29 colon)	growth (SNB-75 CNS)	growth (SNB-19 CNS)	growth (U251 CNS)	growth (PC-3 prostate)	growth (SK-MEL-5 melanoma)	growth (UACC-62 melanoma)	growth (LOX IMVI melanoma)	growth (SK-MEL-28 melanoma)	growth (SK-MEL-2 melanoma)	growth (EKVX NSCLC)	growth (SN12C renal)	growth (UO-31 renal)	growth (ACHN renal)	growth (CAKI-1 renal)	growth (A498 renal)	growth (CCRF-CEM leukemia)	growth (MOLT-4 leukemia)	growth (TK-10 renal) [%]
NCC(=O)NS(=O)(=O)OC[C@H]1O[C@@H](n2cnc3c(N)ncnc32)[C@H](O)[C@@H]1O	11.4%	6% (active)	-6.72% (active)	-6.06% (active)	-39.3% (active)	9.66% (active)	-0.341% (active)	30.7%	-45.6% (active)	8.36% (active)	-34.4% (active)	44.1%	1.03% (active)	6.08% (active)	11.8%	5.11% (active)	-58.8% (active)	21.7%	1.15% (active)	
Cc1ccc[n+](CC(=O)c2cccc3ccccc23)c1	102%	102%	96.2%	107%	106%	101%	99.7%	111%	104%	105%	106%	95.9%	102%	89.5%	103%	100%	90%	101%	98%	
CN1CCN(CC(=O)N(C)c2ccc(N=C(c3ccccc3)c3c(O)[nH]c4ccc(C#N)cc34)cc2)CC1	64.7%	10.7%	3.45% (active)	61.1%	35.8%	36.4%	25.8%	68.1%	13.2%	53%	16.4%	63.4%	26.4%	23.9%	48.4%	20.2%	27%	15.8%	8.12% (active)	
COc1ccc(-c2nn(-c3ccc(NC(=O)Nc4ccc(Cl)c(Cl)c4)cc3)cc2-c2ccncc2)cc1Cl	7.56% (active)	6.65% (active)	46.8%	34.4%	0.654% (active)	11.3%	-27.5% (active)	9.56% (active)	-0.494% (active)	28.4%	-35.5% (active)	21.5%	20.5%	16.9%	14.8%	3.8% (active)	10.7%	12.6%	10.5%	
CCOC(=O)C1=C(N)Oc2cc(OC)ccc2C1c1ccc(F)c(F)c1 (stereo unspecified)	22.3%	2.96% (active)	5.44% (active)	28.1%	28.2%	26.8%	12.8%	25.5%	43.8%	63.2%	11.8%	40.1%	47.1%	44.2%			4.52% (active)		28.6%	63.3
CC(C)(c1ccc(OCC(O)CNCc2ccco2)cc1)c1ccc(OCC(O)CNCc2ccco2)cc1 (stereo unspecified)	82.8%	78.5%	80.1%	96.4%	70.1%	75.6%	91.7%	104%	86.1%	101%	94.4%	92.1%	87.6%	66.3%			68.9%		67.1%	93.1
Nc1nccc2c1ccn2-c1ccc(NC(=O)c2ccc(N3CCOCC3)c(C(F)(F)F)c2)cc1	14.1%	-39.7% (active)	25.7%	0.546% (active)	12%	10.4%	-89.6% (active)	6.43% (active)	-45.3% (active)	48.9%	35.3%	36.7%	48.8%	-41.2% (active)	24.3%	-25.3% (active)	-9.64% (active)	18.5%	-3.7% (active)	
CCN(CC)C(=O)C1CCN(C(=O)c2ccccc2)CC1	104%	104%	94%	100%	101%	96.9%	101%	97.2%	96.7%	107%	98.3%	101%	101%	89.2%				80.9%	92.2%	87.1
COc1ccccc1C(OC(C)=O)OC(C)=O	103%	88.5%	96.4%	113%	97.3%	102%	101%	102%	92.9%	109%	90.7%	99%	111%	89.9%			113%		103%	91.1
CCc1cccc(-c2ccccc2)c1	103%	114%	105%	107%	106%	99%	111%	103%	109%	120%	116%	102%	99.5%	87.8%				8.01% (active)	88%	106
O=c1c2ccccc2[nH]n1Cc1ccc2c(c1)OCO2	95.7%	104%	101%	97%	96.2%	88.1%	100%	100%	111%	106%	104%	105%	101%	92.7%	103%	104%	90.3%	96.2%	97.4%	
COc1ccc(Cl)cc1NC(=O)c1cc2c(n1C)-c1nc(NC(=O)C(C)(C)C)sc1CC2	89.4%	79.2%	83.1%	106%	88.4%	71.7%	79.7%	87.7%	93.9%	92.4%	79.7%	76.2%	107%	53.5%					72.5%	98
CC1CCC(C(C)C)C(NN)C1 (stereo unspecified)	104%	77.1%	103%	106%	96.3%	93.9%	102%	96.7%	103%	111%	101%	102%	102%	88.8%			105%		65.9%	96.5
CC(=O)c1cc2c(c(O)c1C)C(=O)C(=O)c1c(O)cccc1-2	-61.3% (active)	-15.5% (active)	-98.2% (active)	-85.9% (active)	-94.5% (active)	-26.4% (active)	-97.9% (active)	-71.6% (active)	-49.2% (active)	-87.2% (active)	-72.7% (active)	-42.3% (active)	-41.4% (active)	-97.3% (active)	-90.3% (active)	-79.6% (active)	-80.6% (active)	0.77% (active)		
CCn1c(SC)nnc1-c1cc2c([nH]c3ccccc32)c(-c2cccc(O)c2)n1	20.4%	50.7%	-23.1% (active)	52.8%	15.5%	24.6%	-16.2% (active)	36.7%	16.5%	41.3%	15.6%	21.6%	39.5%	24.1%	30.5%	25.3%	-2.24% (active)	18.4%		
O=C(NCCNc1nccc(-c2c(-c3cccc(O)c3)nc3sccn23)n1)c1cccc(C(F)(F)F)c1	87.8%	81.1%	73.8%	116%	84.8%	67.3%	52.6%	3.21% (active)	53.4%	38.5%	62.1%	91.6%	83.2%	73.4%	66.1%	75.6%	84.5%	37.5%	61.5%	
O=C(Nc1ccc(-n2ccc3c(NC(=O)c4ccccc4)ncnc32)cc1)c1ccc(Cl)c(C(F)(F)F)c1	3.27% (active)	-50.6% (active)	66.5%	24.7%	-62.9% (active)	29.1%	26.3%	5.8% (active)	-9.6% (active)	62.5%	34.7%	47.7%	22%	32.7%	27.6%	34.8%	80.1%	7.36% (active)	4.17% (active)	
